PubChem BioAssay AID1159580 (chemical genetic matrix, 2015)
Out of some 5,500 compounds screened, about 2,000 (36%) were called active. Inconclusive results (about 18%) are left out. Rule as the data show it: active = normalized growth mostly below about 0.91 (no sharp cut-off); inconclusive = no clear call, values can overlap the other calls; inactive = mostly above about 0.92. This is one part of the list.

Test: chemical genetic growth profiling, strain panel (AID 1159580);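 also: tested at 20 µM; growth read once vehicle control cultures reached saturation at 30 °C; 1 = growth at the plate median or of vehicle wells; lower values mean less growth of the strain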
Details: S. cerevisiae deletion strains, growth OD

Measured: normalized growth

OC(CN1CCC(Cc2ccc(F)cc2)CC1)c1ccc(Cl)cc1 (centres undefined)
inactive: locus YAL040C, strain CLN3, hits give low values 0.991 | locus YCL061C, strain MRC1 (second series), hits give low values 0.997 | locus YDR150W, strain NUM1, hits give low values 0.999 | locus YDR363W, strain ESC2, hits give low values 1.05 | locus YER002W, strain NOP16, hits give low values 1.03 | locus YGR229C, strain SMI1, hits give low values 1.07 | locus YJR075W, strain HOC1, hits give low values 1.01 | locus YMR263W, strain SAP30, hits give low values 0.992 | locus YNL128W, strain TEP1, hits give low values 1.01 | locus YNL175C, strain NOP13, hits give low values 1 | locus YNL197C, strain WHI3, hits give low values 1.01 | locus YNL224C, strain SQS1, hits give low values 1 | locus YOR083W, strain WHI5 (second series), hits give low values 1.05 | locus YPL055C, strain LGE1, hits give low values 1.01
